The values below come from PMC4336329 (PLoS ONE, 2015).

Each structure is given as a SMILES string. The whole screen tested about 310,000 compounds, of which about 14,000 (4.5%) showed an effect of 50% or more. The effect is printed as a negative number. The sample as a whole holds a higher share of strong results than the screen did. Where a SMILES comes first, the peptide text is derived from it. The star is where a group is joined. Cbz = O=C(OCc1ccccc1)*
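Note: peak tail current of the secondary pulse compared with the same well before compound.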

human ether-à-go-go-related gene (hERG) potassium channel, sequence (Q12809 whole entry, looked up): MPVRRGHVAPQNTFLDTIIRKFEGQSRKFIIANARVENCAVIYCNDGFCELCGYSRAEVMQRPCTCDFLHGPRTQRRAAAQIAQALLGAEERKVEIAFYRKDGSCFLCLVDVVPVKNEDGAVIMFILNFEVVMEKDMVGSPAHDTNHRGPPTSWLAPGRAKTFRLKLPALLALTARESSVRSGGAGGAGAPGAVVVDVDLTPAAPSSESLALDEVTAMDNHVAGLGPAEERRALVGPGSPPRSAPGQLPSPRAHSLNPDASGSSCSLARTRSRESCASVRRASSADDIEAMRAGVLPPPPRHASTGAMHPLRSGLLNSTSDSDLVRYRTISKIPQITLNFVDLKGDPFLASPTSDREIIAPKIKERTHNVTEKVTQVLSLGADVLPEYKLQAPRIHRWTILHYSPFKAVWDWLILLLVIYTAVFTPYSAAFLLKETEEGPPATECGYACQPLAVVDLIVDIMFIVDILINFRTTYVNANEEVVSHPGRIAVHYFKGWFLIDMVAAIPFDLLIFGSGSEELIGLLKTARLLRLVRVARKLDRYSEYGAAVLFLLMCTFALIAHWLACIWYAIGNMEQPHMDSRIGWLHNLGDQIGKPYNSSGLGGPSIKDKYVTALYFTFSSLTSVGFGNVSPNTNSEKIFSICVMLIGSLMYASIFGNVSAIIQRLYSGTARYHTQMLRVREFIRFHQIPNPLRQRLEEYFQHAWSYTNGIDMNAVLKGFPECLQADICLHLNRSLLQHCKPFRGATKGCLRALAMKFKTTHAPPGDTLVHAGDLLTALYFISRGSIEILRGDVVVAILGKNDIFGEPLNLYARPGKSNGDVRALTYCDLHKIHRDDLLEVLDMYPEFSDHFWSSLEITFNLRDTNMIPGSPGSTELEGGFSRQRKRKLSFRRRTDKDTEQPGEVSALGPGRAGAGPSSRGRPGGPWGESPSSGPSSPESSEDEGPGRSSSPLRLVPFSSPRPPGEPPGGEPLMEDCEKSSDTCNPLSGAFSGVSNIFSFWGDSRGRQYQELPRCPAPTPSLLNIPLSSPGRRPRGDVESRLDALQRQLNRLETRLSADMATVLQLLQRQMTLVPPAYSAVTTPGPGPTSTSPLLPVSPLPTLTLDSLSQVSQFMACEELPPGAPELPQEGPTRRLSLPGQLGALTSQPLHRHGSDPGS

This experiment concerns the target human ether-à-go-go-related gene (hERG) potassium channel (human, UniProt Q12809). Briefly: primary screen, population patch clamp on CHO cells stably expressing hERG; higher = less effect of the substance.
With `FC(F)(F)c1cccc(N2CCN(c3nnnn3-c3ccccc3)CC2)c1`, the “hERG current change (%, negative = inhibition) at 10uM” value turned out to be -25.3%. In the case of `NC(=O)c1ccc[n+](CC(=O)c2ccc(NC(=O)c3ccccc3)cc2)c1.[Br-]` it was 27.1%; in that of `O=C(O)CCC(NC(=O)C1CCCN1C(=O)OCc1ccccc1)C(=O)O` (stereo not drawn) (Cbz-Pro-Glu-OH; configuration not given here), 14%; in that of `COC(=O)c1ccccc1NC(=O)CN1CCCCCC1`, 8%. Regarding `O=C(c1ccco1)N1CCN(C(=O)c2cc(-c3ccncc3)nc3ccc(Br)cc23)CC1`, the “hERG current change (%, negative = inhibition) at 10uM” value is -72.7%. The figure for `COc1cccc(CN2CCN(CCc3ccccc3)C(CCO)C2)c1OC` (stereo not shown) is -34.8%; for `CCC(=O)Nc1c(S(=O)(=O)c2ccc(C)cc2)c2nc3ccccc3nc2n1C(C)c1ccccc1` (stereo not shown) it is -14.9%.

As to `CCN1C(=O)c2ccccc2S(=O)(=O)c2ccc(C(=O)NCCCN(CC(C)C)CC(C)C)cc21`, the “hERG current change (%, negative = inhibition) at 10uM” value is -12.7%. In the case of `Cl.c1ccc(CN2CCN(c3nc(N4CCOCC4)c4ccccc4n3)CC2)cc1` it was -70.3%; in that of `O=C(COc1ccc2ccc(=O)oc2c1)N1CCN(C(=O)C2COc3ccccc3O2)CC1` (stereo not shown), -46.2%.

For the compound `CCOC(=O)N1CCN(Cc2nc3c(c(=O)n(C)c(=O)n3C)n2Cc2ccc(F)cc2)CC1`, the “hERG current change (%, negative = inhibition) at 10uM” value is -36.2%. The figure for `COc1ccc(-c2ccnc3nc(-n4cccc4)nn23)cc1` is -14.7%. In the case of `CCN1CCCC1CNCC(O)COc1ccc(C(C)(C)C)cc1C.O=C(O)C(=O)O` (stereo not shown) it was -54.4%. With `O=C(CN1CCc2ccccc2C1)Nc1ccc(OC(F)(F)F)cc1`, the “hERG current change (%, negative = inhibition) at 10uM” value amounted to -6.92%. The figure for `O=C(NC1CCCCC1)N(Cc1nc2ccccc2c(=O)[nH]1)C1CCCCC1` is 2.79%; for `CC(C)n1c(NCc2nc3ccccc3n2C)nc2ccccc21` it is -46.4%. In the case of `COc1ccc2oc(C(=O)N3CCc4ccccc43)c(C)c2c1` it was 15.1%; in that of `CC(=O)Nc1c([N+](=O)[O-])cc(C)c(Cl)c1[N+](=O)[O-]`, 6.22%; in that of `CCCCc1ccc(NC(=S)NCCN2CCOCC2)cc1`, -39%. Regarding `CC(=O)CCc1c[nH]c2c(C(=O)O)cccc12`, the “hERG current change (%, negative = inhibition) at 10uM” value was 5.11%. In the case of `CCOC(=O)c1oc2ccccc2c1CN1CCOCC1.Cl` it was -4.56%. In the case of `CCN(CC)CCOC(=O)c1ccc(NC(=O)/C=C/c2cccs2)cc1.Cl` it was -76.3%; in that of `O=C(Oc1ccc(F)cc1)c1ccc2c(=O)n3c(nc2c1)CCC3`, -21.6%; in that of `COC(=O)CCC(=O)N1CCCC(C(=O)c2ccc(Cl)cc2C)C1` (stereo not shown), -5.75%. In the case of `CN1CCCN(Cc2nc(-c3ccc(Cl)cc3)no2)CC1`, the “hERG current change (%, negative = inhibition) at 10uM” value was -72.6%. The figure for `NS(=O)(=O)c1ccc(CNC(=S)NCc2ccc(F)cc2)cc1` is 9.61%; for `CCOC(=O)C1(Cc2ccccc2)CCN(Cc2cccc3nccnc23)CC1` it is -59.9%. Take `Cc1c(CNCCCc2ccccc2)c(C(=O)O)c(C)n1Cc1ccccc1`: the “hERG current change (%, negative = inhibition) at 10uM” value is 4.03%. The figure for `Cc1cccc(Cn2c(N3CCN(C)CC3)nc3c2c(=O)[nH]c(=O)n3C)c1` is -50.7%. The figure for `COCCN1CCN(Cc2nc(Cc3ccc(OC)c(OC)c3)no2)CC1` is 3.84%; for `Cc1nonc1OCCNc1ccc([N+](=O)[O-])c2cccnc12` it is -18%; for `COc1ccc(Cn2c(C)c(C)c(C#N)c2NC(=O)Nc2ccc(F)cc2)cc1` it is -3.49%. Consider `COc1ccc(C(=O)C[n+]2ccccc2C)cc1.[Br-]`, for which the “hERG current change (%, negative = inhibition) at 10uM” value is 13.3%. The figure for `Cc1ccc2nc(Cl)c3cc(C(=O)NCCCN4CCCC4)sc3c2c1` is -10.3%. As to `c1ccc2[nH]c(SCc3cscn3)nc2c1`, the “hERG current change (%, negative = inhibition) at 10uM” value is 2.76%. The figure for `Cc1ccc(C)c(NC(=O)CN(C)C(=O)CN2C(=O)C3CCCCC3C2=O)c1` (stereo not shown) is 10%. As for `COc1cc2c(cc1OC)CN(C(=O)/C=C/c1ccc(F)cc1)CC2`, the “hERG current change (%, negative = inhibition) at 10uM” value was determined as -22.2%.

Consider `O=C(COC(=O)/C=C/c1cccs1)Nc1nc(-c2ccccc2)cs1`, for which the “hERG current change (%, negative = inhibition) at 10uM” value was 12.1%. As for `CC(Sc1nncn1-c1ccccc1)C(=O)Nc1cccc([N+](=O)[O-])c1` (stereo not shown), the “hERG current change (%, negative = inhibition) at 10uM” value came to -17.2%. With `CC1(C)CC(NC(=O)c2ccc(-c3ccc([N+](=O)[O-])cc3)o2)CC(C)(C)N1`, the “hERG current change (%, negative = inhibition) at 10uM” value turned out to be -49%. In the case of `COc1cccc(N=Nc2c(C)[nH]n(-c3ccccc3)c2=O)c1` it was 10.1%; in that of `C/C(=N\NC(=O)C1CC1)c1cccs1`, 9.16%. The figure for `CSc1ccccc1OCc1cc(C(=O)N(C)C(C)c2nc(C)cs2)no1` (stereo not shown) is -63.6%. On to `COCC(=O)N1CCCC(C(=O)c2ccc(C(F)(F)F)cc2)C1` (stereo not shown), for which the “hERG current change (%, negative = inhibition) at 10uM” value is given as -0.113%. In the case of `CCn1c(SCC(=O)N2CCN(c3cccc(Cl)c3)CC2)nc2ccccc2c1=O` it was -39.1%; in that of `Cc1ccccc1CSCCNC(=O)CSCc1ccc([N+](=O)[O-])cc1`, -51.3%; in that of `CSc1nc(SCC(=O)NCc2ccco2)c2c3c(sc2n1)CN(C)CC3`, -0.986%. The figure for `NC(=O)NC(=O)CSc1ccccc1` is 17.1%; for `O=C1CCCN1CN(C(=O)c1ccc2c(c1)OCO2)c1cccc(Cl)c1` it is -7.64%; for `CN1CCN(c2ccccc2NC(=O)c2cc3c(s2)-c2ccccc2OC3)CC1` it is -51.3%. The figure for `CCN(CC)C(=O)CSc1nc2ccccc2c(=O)n1CC` is -1.18%; for `O=C(CCCOc1ccc(Cl)cc1Cl)Nc1ccccn1` it is 24.2%.
